# PubChem BioAssay (EPA / NIEHS)
# Where “and” joins values, the source holds several entries; their conditions need not be identical. Identical values can stand only once. Results filed as inconclusive are left out. Some compounds were tested as several samples or in several runs, with calls that do not always agree. Calls of active or inactive are those of the source. How the source made its calls, unless noted: active means hit-call score of the fitted dose curve at least 0.9, where 1 is the maximum; inactive means score below 0.9.
# Tested on: not listed separately
# Assay: ATG_M_32_TRANS: Attagene TRANS-FACTORIAL HepG2 Assay for M32 Transcription Factor (Internal Marker) (AID 2282984; active means hit-call score of the fitted dose curve at least 0.9, where 1 is the maximum;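 further: transcript level of a background control reporter unit measured by RT-PCR and capillary electrophoresis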)
# Details: HepG2 Attagene TRANS M32 internal marker reporter
# Method in brief: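 Measures reporter mRNA induction in human HepG2 liver cells after 24 h chemical treatment. Transcripts from transiently transfected GAL4-UAS reporter units are amplified, fluorescently labelled and sized by capillary electrophoresis; gain of signal relative to DMSO.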
row,SMILES,outcome
1,OC(CCl)CCl,inactive
2,CCCC(CCC)C(=O)O,inactive
3,OCCNCCO,inactive
4,c1ccc(C(O[C@@H]2CCCN(CCc3ccc4c(c3)OCO4)C2)c2ccccc2)cc1,inactive
5,NNC(=O)c1ccncc1,inactive
6,OCc1c[nH]c2ccccc12,inactive
7,c1ccc2cc3ccccc3cc2c1,inactive
8,CCCCCOC(C)=O,inactive
9,CCn1nc(C)c2c1C(=O)NCC(c1ccc(O)cc1)=N2,inactive
10,FC(F)C(F)(F)COCC1CO1 (stereo not given),inactive
11,Cc1ncc([C@@H](CCCCCCc2ccc3c(n2)NCCC3)CC(=O)O)cn1,inactive
12,O=C(O)c1cccc(C[C@@H]2COc3ccc(OCc4nc5cc(F)ccc5s4)cc3[C@@H]2O)c1,inactive
13,CCCCCCCCCCCCCCCCOS(=O)(=O)O,inactive
14,O=C1CN(N=Cc2ccc([N+](=O)[O-])o2)C(=O)N1,inactive
15,OCCOCCOCCO,inactive

# Target: Nuclear receptor subfamily 4 group A member 2 (Homo sapiens) (UniProt P43354)
# Assay: ATG_NURR1_TRANS: Attagene TRANS-FACTORIAL HepG2 Assay for human Nuclear Receptor Related Protein 1 (NURR1) (AID 2282985; active means hit-call score of the fitted dose curve at least 0.9, where 1 is the maximum)
# Details: HepG2 Attagene TRANS reporter, mRNA readout
# Method in brief: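 Transient transfection of HepG2, human liver cells, with multiple GAL4-UAS reporter transcription units. Cells dosed 24 h, RNA isolated, reverse-transcribed, PCR-amplified, FAM-labelled, HpaI-digested, sized by capillary electrophoresis. DMSO served as negative control.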
# Sequence of Nuclear receptor subfamily 4 group A member 2 (Homo sapiens) (P43354 whole entry, looked up): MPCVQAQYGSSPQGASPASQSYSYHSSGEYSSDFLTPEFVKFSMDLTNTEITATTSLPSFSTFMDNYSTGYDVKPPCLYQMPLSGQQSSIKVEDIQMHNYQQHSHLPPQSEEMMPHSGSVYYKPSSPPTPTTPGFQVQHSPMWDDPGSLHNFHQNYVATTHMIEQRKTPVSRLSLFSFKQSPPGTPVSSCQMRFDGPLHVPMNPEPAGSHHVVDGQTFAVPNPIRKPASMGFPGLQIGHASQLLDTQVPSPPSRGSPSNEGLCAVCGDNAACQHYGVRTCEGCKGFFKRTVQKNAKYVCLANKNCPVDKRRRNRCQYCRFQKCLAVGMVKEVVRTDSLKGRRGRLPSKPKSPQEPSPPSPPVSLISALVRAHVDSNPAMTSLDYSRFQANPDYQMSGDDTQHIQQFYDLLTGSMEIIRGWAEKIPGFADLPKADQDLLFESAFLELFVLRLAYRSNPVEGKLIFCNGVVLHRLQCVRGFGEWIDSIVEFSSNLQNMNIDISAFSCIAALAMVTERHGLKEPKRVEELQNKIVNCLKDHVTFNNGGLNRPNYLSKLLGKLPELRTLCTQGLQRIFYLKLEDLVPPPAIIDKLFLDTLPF
SMILES,outcome,AC50
CCCCCCCCN(C)C,inactive,
CCCC(CCC)C(=O)O,inactive,
CC(C)CCCCCCOC(=O)C1CCCCC1C(=O)OCCCCCCC(C)C (stereo not given),inactive,
c1ccc(C(O[C@@H]2CCCN(CCc3ccc4c(c3)OCO4)C2)c2ccccc2)cc1,inactive,
O=c1[nH]cnc2c1ncn2[C@H]1CC[C@@H](CO)O1,inactive,
OCc1c[nH]c2ccccc12,inactive,18.8 µM (active) and 14.4 µM (active)
Cc1nccn1-c1ccc(Sc2cccc(C3(C(N)=O)CCOCC3)c2)cc1,,14.3 µM (active)
CC(C)C(=O)Nc1ccc([N+](=O)[O-])c(C(F)(F)F)c1,,43.5 µM (active)
CCCCCOC(C)=O,inactive,
OC(Cn1cncn1)(Cn1cncn1)c1ccc(F)cc1F,inactive,
CCc1cccc(CC)c1N,inactive,
CCn1nc(C)c2c1C(=O)NCC(c1ccc(O)cc1)=N2,inactive,
FC(F)C(F)(F)COCC1CO1 (stereo not given),inactive,
Cc1ncc([C@@H](CCCCCCc2ccc3c(n2)NCCC3)CC(=O)O)cn1,inactive,
CCCc1ccccc1,inactive,
O=C(O)c1cccc(C[C@@H]2COc3ccc(OCc4nc5cc(F)ccc5s4)cc3[C@@H]2O)c1,inactive,
NC(=O)NN=Cc1ccc([N+](=O)[O-])o1,inactive,
CCCCCCCCCCCCCCCCOS(=O)(=O)O,inactive,
OCCOCCOCCO,inactive,
O=C(O)c1ccc2c(c1)nc(C(=O)NC1CCN(C3CC3)CC1)n2Cc1cc(-c2ccc(Cl)s2)on1,inactive,
CCCCC(CC)C(=O)OCCOCCOCCOC(=O)C(CC)CCCC (stereo not given),inactive,

# Target: Transcriptional activator Myb (Homo sapiens) (UniProt P10242)
# Assay: ATG_Myb_CIS: Attagene CIS-FACTORIAL HepG2 Assay for human Myeloblastosis (Myb) Proto-Oncogene Transcription Factor (AID 2282986)
# Details: HepG2 Attagene CIS-FACTORIAL Myb reporter transcription; actives raise or lower the signal
# Method in brief: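 HepG2 cells were transiently transfected with cis-regulated multiple reporter transcription units reflecting endogenous Myb activity, then exposed to compound for 24 hours. Reporter mRNA was measured by RT-PCR with capillary electrophoresis; bidirectional fitting versus DMSO baseline.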
# Sequence of Transcriptional activator Myb (Homo sapiens) (P10242 whole entry, looked up): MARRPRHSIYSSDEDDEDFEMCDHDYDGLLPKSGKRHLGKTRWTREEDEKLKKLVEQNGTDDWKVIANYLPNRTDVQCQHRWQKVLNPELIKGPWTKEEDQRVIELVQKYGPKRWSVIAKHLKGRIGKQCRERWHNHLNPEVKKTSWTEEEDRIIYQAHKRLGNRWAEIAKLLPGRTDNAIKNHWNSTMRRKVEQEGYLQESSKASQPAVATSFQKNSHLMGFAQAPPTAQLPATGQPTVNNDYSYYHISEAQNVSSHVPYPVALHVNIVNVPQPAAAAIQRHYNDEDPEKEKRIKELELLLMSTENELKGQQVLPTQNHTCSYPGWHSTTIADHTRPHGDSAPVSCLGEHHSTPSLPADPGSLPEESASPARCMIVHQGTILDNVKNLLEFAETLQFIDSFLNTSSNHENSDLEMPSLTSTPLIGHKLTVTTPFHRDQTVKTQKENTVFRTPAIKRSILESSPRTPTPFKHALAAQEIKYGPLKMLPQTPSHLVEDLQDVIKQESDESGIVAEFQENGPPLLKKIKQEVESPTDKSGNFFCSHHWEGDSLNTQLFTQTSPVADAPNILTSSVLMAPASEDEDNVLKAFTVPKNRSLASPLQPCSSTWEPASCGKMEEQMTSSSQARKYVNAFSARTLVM
row,SMILES,outcome
1,CCCCCCCCN(C)C,inactive
2,CC(C)CCCCCCOC(=O)C1CCCCC1C(=O)OCCCCCCC(C)C (stereo not given),inactive
3,c1ccc(C(O[C@@H]2CCCN(CCc3ccc4c(c3)OCO4)C2)c2ccccc2)cc1,inactive
4,O=c1[nH]cnc2c1ncn2[C@H]1CC[C@@H](CO)O1,inactive
5,Cc1nccn1-c1ccc(Sc2cccc(C3(C(N)=O)CCOCC3)c2)cc1,inactive
6,CCCCCOC(C)=O,inactive
7,CCc1cccc(CC)c1N,inactive
8,CCn1nc(C)c2c1C(=O)NCC(c1ccc(O)cc1)=N2,inactive
9,CCCc1ccccc1,inactive
10,O=C(O)c1cccc(C[C@@H]2COc3ccc(OCc4nc5cc(F)ccc5s4)cc3[C@@H]2O)c1,inactive
11,OCCOCCOCCO,inactive
12,CCCCC(CC)C(=O)OCCOCCOCCOC(=O)C(CC)CCCC (stereo not given),inactive

# Target: Nuclear respiratory factor 1 (Homo sapiens) (UniProt Q16656)
# Assay: ATG_NRF1_CIS: Attagene CIS-FACTORIAL HepG2 Assay for human Nuclear Respiratory Factor 1 (NRF1) Orphan Gene (AID 2282987)
# Details: HepG2 NRF1 cis-element reporter, Attagene multiplex; actives raise or lower the signal
# Method in brief: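 HepG2 cells transiently transfected with multiple reporter transcription units under cis-regulatory promoter control, so endogenous transcription-factor activity is read. After 24 h compound exposure, reporter mRNA quantified by RT-PCR, fluorescent labelling, HpaI digestion and capillary electrophoresis; bidirectional fitting versus DMSO.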
# Sequence of Nuclear respiratory factor 1 (Homo sapiens) (Q16656 whole entry, looked up): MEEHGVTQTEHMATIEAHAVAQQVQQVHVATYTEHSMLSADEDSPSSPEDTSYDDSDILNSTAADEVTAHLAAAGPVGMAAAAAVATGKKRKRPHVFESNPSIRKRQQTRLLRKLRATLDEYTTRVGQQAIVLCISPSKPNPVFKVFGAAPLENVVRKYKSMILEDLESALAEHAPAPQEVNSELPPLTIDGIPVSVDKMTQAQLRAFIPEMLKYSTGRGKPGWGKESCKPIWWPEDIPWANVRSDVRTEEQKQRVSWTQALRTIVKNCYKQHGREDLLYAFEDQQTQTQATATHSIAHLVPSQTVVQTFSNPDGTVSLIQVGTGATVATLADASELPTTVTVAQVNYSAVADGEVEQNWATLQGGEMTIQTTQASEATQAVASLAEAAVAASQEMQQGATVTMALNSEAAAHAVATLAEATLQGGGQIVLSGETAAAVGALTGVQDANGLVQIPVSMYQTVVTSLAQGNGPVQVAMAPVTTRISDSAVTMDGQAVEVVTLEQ
row,SMILES,outcome
1,OC(CCl)CCl,inactive
2,CC(C)CCCCCCOC(=O)C1CCCCC1C(=O)OCCCCCCC(C)C (stereo not given),inactive
3,c1ccc(C(O[C@@H]2CCCN(CCc3ccc4c(c3)OCO4)C2)c2ccccc2)cc1,inactive
4,O=c1[nH]cnc2c1ncn2[C@H]1CC[C@@H](CO)O1,inactive
5,Cc1nccn1-c1ccc(Sc2cccc(C3(C(N)=O)CCOCC3)c2)cc1,inactive
6,COCc1nnc(-c2ccc[n+]([O-])c2)n1-c1c(Cl)c(Cl)cc2[nH]c(=O)c(=O)[nH]c12,inactive
7,CCc1cccc(CC)c1N,inactive
8,CCn1nc(C)c2c1C(=O)NCC(c1ccc(O)cc1)=N2,inactive
9,Cc1ncc([C@@H](CCCCCCc2ccc3c(n2)NCCC3)CC(=O)O)cn1,inactive
10,CCCc1ccccc1,inactive
11,O=C(O)c1cccc(C[C@@H]2COc3ccc(OCc4nc5cc(F)ccc5s4)cc3[C@@H]2O)c1,inactive
12,NC(=O)NN=Cc1ccc([N+](=O)[O-])o1,inactive
13,CCCCCCCCCCCCCCCCOS(=O)(=O)O,inactive
14,O=C(O)c1ccc2c(c1)nc(C(=O)NC1CCN(C3CC3)CC1)n2Cc1cc(-c2ccc(Cl)s2)on1,inactive

# Tested on: not listed separately
# Assay: ATG_NFI_CIS: Attagene CIS-FACTORIAL HepG2 Assay for human Nuclear Factor I (NFI) (AID 2282989)
# Details: HepG2 cis-regulatory reporter, NFI response element transcription; actives raise or lower the signal
# Method in brief: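 Endogenous TF activity in HepG2 cells transiently transfected with cis-element-driven multiplexed reporter units, read 24 h after dosing. Reporter mRNA quantified by RT-PCR, 6-FAM labelling, HpaI digestion and capillary electrophoresis; bidirectional fit versus DMSO.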
SMILES,outcome,AC50
OC(CCl)CCl,inactive,
CCCCCCCCN(C)C,inactive,
CCCC(CCC)C(=O)O,inactive,
OCCNCCO,inactive,
CC[C@H](C)C(=O)O[C@H]1C[C@H](O)C=C2C=C[C@H](C)[C@H](CC[C@@H](O)C[C@@H](O)CC(=O)O)[C@H]21,inactive,
CC(C)CCCCCCOC(=O)C1CCCCC1C(=O)OCCCCCCC(C)C (stereo not given),inactive,
c1ccc(C(O[C@@H]2CCCN(CCc3ccc4c(c3)OCO4)C2)c2ccccc2)cc1,inactive,
NNC(=O)c1ccncc1,inactive,
O=c1[nH]cnc2c1ncn2[C@H]1CC[C@@H](CO)O1,inactive,
OCc1c[nH]c2ccccc12,inactive,
c1ccc2cc3ccccc3cc2c1,inactive,
Cc1nccn1-c1ccc(Sc2cccc(C3(C(N)=O)CCOCC3)c2)cc1,,2.39 µM (active)
CC(C)C(=O)Nc1ccc([N+](=O)[O-])c(C(F)(F)F)c1,inactive,
CCCCCOC(C)=O,inactive,
OC(Cn1cncn1)(Cn1cncn1)c1ccc(F)cc1F,inactive,
COCc1nnc(-c2ccc[n+]([O-])c2)n1-c1c(Cl)c(Cl)cc2[nH]c(=O)c(=O)[nH]c12,inactive,
CCc1cccc(CC)c1N,inactive,
CCn1nc(C)c2c1C(=O)NCC(c1ccc(O)cc1)=N2,inactive,
FC(F)C(F)(F)COCC1CO1 (stereo not given),inactive,
Cc1ncc([C@@H](CCCCCCc2ccc3c(n2)NCCC3)CC(=O)O)cn1,inactive,
CCCc1ccccc1,inactive,
O=C(O)c1cccc(C[C@@H]2COc3ccc(OCc4nc5cc(F)ccc5s4)cc3[C@@H]2O)c1,inactive,
NC(=O)NN=Cc1ccc([N+](=O)[O-])o1,inactive,
CCCCCCCCCCCCCCCCOS(=O)(=O)O,,24.6 µM (active)
OCCOCCOCCO,inactive,
O=C(O)c1ccc2c(c1)nc(C(=O)NC1CCN(C3CC3)CC1)n2Cc1cc(-c2ccc(Cl)s2)on1,inactive,
CCCCC(CC)C(=O)OCCOCCOCCOC(=O)C(CC)CCCC (stereo not given),inactive,
